Consider nine sequences from PMC8384837, “Expanding the binding specificity for RNA recognition by a PUF domain”.

Common to all, as to experiment: yeast three-hybrid, YBZ-1, SC-Leu-His + 0.5 mM 3-AT, 4 days
Common to all, as to details: tags: N-Gal4 AD-HA kept; label: inside an RPR1-promoter hybrid RNA with tandem MS2 sites; ssRNA

One assay addresses PUM1 PUF domain R3-IWT (Homo sapiens, UniProt Q14671 828-1176, C935I;R936W;Q939T). In a few lines: (§1)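 Pumilio-1 PUF domain libraries, randomized at the three base-contacting residues of each repeat, were co-expressed with matching RNA elements from a centromeric plasmid in strain YBZ-1, which carries a LexA–MS2 coat fusion and a HIS3 reporter. Transformants grew for four days on SC-Leu (input) or on SC-Leu-His + 0.5 mM 3-AT (selection), and the repeat regions were PCR-amplified and Illumina-sequenced. The interaction score is the log change in variant frequency from input to selection. That logarithm is base 2, with a pseudocount of 1 where a variant was absent.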

The next assay addresses PUM1 PUF domain R3-ARD (Homo sapiens, UniProt Q14671 828-1176, C935A;Q939D). In a few lines: as §1
The target of another assay is PUM1 PUF domain R3-DWR (Homo sapiens, UniProt Q14671 828-1176, C935D;R936W;Q939R). A digest of the protocol: as §1
PUM1 PUF domain R3-DWR, sequence (Q14671 828-1176 C935D/R936W/Q939R): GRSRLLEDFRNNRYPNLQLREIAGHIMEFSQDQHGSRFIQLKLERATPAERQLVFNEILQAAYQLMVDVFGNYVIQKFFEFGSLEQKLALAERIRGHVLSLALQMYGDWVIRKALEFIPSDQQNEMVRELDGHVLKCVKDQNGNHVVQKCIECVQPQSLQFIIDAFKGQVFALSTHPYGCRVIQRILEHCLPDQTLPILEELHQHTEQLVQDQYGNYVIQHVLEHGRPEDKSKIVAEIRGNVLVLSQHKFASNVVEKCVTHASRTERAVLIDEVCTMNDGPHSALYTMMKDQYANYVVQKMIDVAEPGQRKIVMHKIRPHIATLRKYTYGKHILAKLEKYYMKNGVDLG
In a further assay the target is PUM1 PUF domain R3-FRL (Homo sapiens, UniProt Q14671 828-1176, C935F;Q939L). A digest of the protocol: as §1
PUM1 PUF domain R3-FRL, sequence (Q14671 828-1176 C935F/Q939L): as the sequence (Q14671 828-1176 C935D/R936W/Q939R) above, with D108F, W109R, R112L counted along it
Another assay deals with PUM1 PUF domain R5-RSD (Homo sapiens, UniProt Q14671 828-1176, C1007R;R1008S;Q1011D). In a few lines:
as §1

Another assay addresses PUM1 PUF domain R5-RQH (Homo sapiens, UniProt Q14671 828-1176, C1007R;R1008Q;Q1011H). In a few lines:
as §1

Another assay has as its target PUM1 PUF domain R8-KHT (Homo sapiens, UniProt Q14671 828-1176, N1122K;Y1123H;Q1126T). A digest of the protocol: as §1
A further assay deals with PUM1 PUF domain R8-GHK (Homo sapiens, UniProt Q14671 828-1176, N1122G;Y1123H;Q1126K). A digest of the protocol: as §1
PUM1 PUF domain R8-GHK, sequence (Q14671 828-1176 N1122G/Y1123H/Q1126K): as the sequence (Q14671 828-1176 C935D/R936W/Q939R) above, with D108C, W109R, R112Q, N295G, Y296H, Q299K counted along it
The target in another assay is PUM1 PUF domain R8-RWS (Homo sapiens, UniProt Q14671 828-1176, N1122R;Y1123W;Q1126S). In a few lines: as §1
PUM1 PUF domain R8-RWS, sequence (Q14671 828-1176 N1122R/Y1123W/Q1126S): as the sequence (Q14671 828-1176 C935D/R936W/Q939R) above, with D108C, W109R, R112Q, N295R, Y296W, Q299S counted along it
The target in the next assay is PUM1 PUF domain R4-NNV (Homo sapiens, UniProt Q14671 828-1176, H972N;Q975V). In a few lines:
as §1

The target in another assay is PUM1 PUF domain R4-PYC (Homo sapiens, UniProt Q14671 828-1176, N971P;H972Y;Q975C). In a few lines: as §1
PUM1 PUF domain R4-PYC, sequence (Q14671 828-1176 N971P/H972Y/Q975C): as the sequence (Q14671 828-1176 C935D/R936W/Q939R) above, with D108C, W109R, R112Q, N144P, H145Y, Q148C counted along it
The next assay addresses PUM1 PUF domain R4-VPG (Homo sapiens, UniProt Q14671 828-1176, N971V;H972P;Q975G). In a few lines: as §1
The next assay deals with PUM1 PUF domain R4-GRC (Homo sapiens, UniProt Q14671 828-1176, N971G;H972R;Q975C). A digest of the protocol: as §1
PUM1 PUF domain R4-GRC, sequence (Q14671 828-1176 N971G/H972R/Q975C): as the sequence (Q14671 828-1176 C935D/R936W/Q939R) above, with D108C, W109R, R112Q, N144G, H145R, Q148C counted along it
Another assay deals with PUM1 PUF domain R5-LNL (Homo sapiens, UniProt Q14671 828-1176, C1007L;R1008N;Q1011L). A digest of the protocol: as §1
PUM1 PUF domain R5-LNL, sequence (Q14671 828-1176 C1007L/R1008N/Q1011L): as the sequence (Q14671 828-1176 C935D/R936W/Q939R) above, with D108C, W109R, R112Q, C180L, R181N, Q184L counted along it
For the next assay, the target named is PUM1 PUF domain R5-THV (Homo sapiens, UniProt Q14671 828-1176, C1007T;R1008H;Q1011V). In a few lines: as §1
PUM1 PUF domain R5-THV, sequence (Q14671 828-1176 C1007T/R1008H/Q1011V): as the sequence (Q14671 828-1176 C935D/R936W/Q939R) above, with D108C, W109R, R112Q, C180T, R181H, Q184V counted along it
In a further assay the target is PUM1 PUF domain R3-GPC (Homo sapiens, UniProt Q14671 828-1176, C935G;R936P;Q939C). In a few lines:
as §1

Another assay has as its target PUM1 PUF domain R5-SGT (Homo sapiens, UniProt Q14671 828-1176, C1007S;R1008G;Q1011T). In a few lines:
as §1

The target of a further assay is PUM1 PUF domain R4-GPM (Homo sapiens, UniProt Q14671 828-1176, N971G;H972P;Q975M). A digest of the protocol: as §1
PUM1 PUF domain R4-GPM, sequence (Q14671 828-1176 N971G/H972P/Q975M): as the sequence (Q14671 828-1176 C935D/R936W/Q939R) above, with D108C, W109R, R112Q, N144G, H145P, Q148M counted along it
For another assay, the target named is PUM1 PUF domain R5-IYH (Homo sapiens, UniProt Q14671 828-1176, C1007I;R1008Y;Q1011H). In a few lines: as §1
PUM1 PUF domain R5-IYH, sequence (Q14671 828-1176 C1007I/R1008Y/Q1011H): as the sequence (Q14671 828-1176 C935D/R936W/Q939R) above, with D108C, W109R, R112Q, C180I, R181Y, Q184H counted along it
A further assay addresses PUM1 PUF domain R3-THF (Homo sapiens, UniProt Q14671 828-1176, C935T;R936H;Q939F). A digest of the protocol: as §1

PUM1 PUF domain R4-NNV, sequence (Q14671 828-1176 H972N/Q975V): as the sequence (Q14671 828-1176 C935D/R936W/Q939R) above, with D108C, W109R, R112Q, H145N, Q148V counted along it
PUM1 PUF domain R4-VPG, sequence (Q14671 828-1176 N971V/H972P/Q975G): as the sequence (Q14671 828-1176 C935D/R936W/Q939R) above, with D108C, W109R, R112Q, N144V, H145P, Q148G counted along it
PUM1 PUF domain R5-RSD, sequence (Q14671 828-1176 C1007R/R1008S/Q1011D): as the sequence (Q14671 828-1176 C935D/R936W/Q939R) above, with D108C, W109R, R112Q, C180R, R181S, Q184D counted along it
PUM1 PUF domain R3-GPC, sequence (Q14671 828-1176 C935G/R936P/Q939C): as the sequence (Q14671 828-1176 C935D/R936W/Q939R) above, with D108G, W109P, R112C counted along it
PUM1 PUF domain R5-SGT, sequence (Q14671 828-1176 C1007S/R1008G/Q1011T): as the sequence (Q14671 828-1176 C935D/R936W/Q939R) above, with D108C, W109R, R112Q, C180S, R181G, Q184T counted along it
PUM1 PUF domain R3-THF, sequence (Q14671 828-1176 C935T/R936H/Q939F): as the sequence (Q14671 828-1176 C935D/R936W/Q939R) above, with D108T, W109H, R112F counted along it
PUM1 PUF domain R3-IWT, sequence (Q14671 828-1176 C935I/R936W/Q939T): as the sequence (Q14671 828-1176 C935D/R936W/Q939R) above, with D108I, R112T counted along it
PUM1 PUF domain R3-ARD, sequence (Q14671 828-1176 C935A/Q939D): as the sequence (Q14671 828-1176 C935D/R936W/Q939R) above, with D108A, W109R, R112D counted along it
PUM1 PUF domain R5-RQH, sequence (Q14671 828-1176 C1007R/R1008Q/Q1011H): as the sequence (Q14671 828-1176 C935D/R936W/Q939R) above, with D108C, W109R, R112Q, C180R, R181Q, Q184H counted along it
PUM1 PUF domain R8-KHT, sequence (Q14671 828-1176 N1122K/Y1123H/Q1126T): as the sequence (Q14671 828-1176 C935D/R936W/Q939R) above, with D108C, W109R, R112Q, N295K, Y296H, Q299T counted along it

Take “GGCUAGAACUAGUGGAUCCCCCGGCGCCCGGCGGCUCGAGCCCGGGUAAGUGUAAGUAGUCUGCAUGCCGCCGGGCGCCAUGCCUGCAGGUCGACUCUAGAAAACAUG”: the binding signal with PUM1 PUF domain R3-IWT is 3.1 log2 enrichment (interaction score); in the assay with PUM1 PUF domain R3-ARD, 4.51 log2 enrichment (interaction score); with PUM1 PUF domain R3-DWR, 1.12 log2 enrichment (interaction score); with PUM1 PUF domain R3-FRL it was 4.24 log2 enrichment (interaction score).

Take “GGCUAGAACUAGUGGAUCCCCCGGCGCCCGGCGGCUCGAGCCCGGGUAAGUGUCAAUAGUCUGCAUGCCGCCGGGCGCCAUGCCUGCAGGUCGACUCUAGAAAACAUG”: the binding signal is 2.74 log2 enrichment (interaction score) in the assay with PUM1 PUF domain R5-RSD and 3.64 log2 enrichment (interaction score) in the assay with PUM1 PUF domain R5-RQH.

With “GGCUAGAACUAGUGGAUCCCCCGGCGCCCGGCGGCUCGAGCCCGGGUAAGCGUAAAUAGUCUGCAUGCCGCCGGGCGCCAUGCCUGCAGGUCGACUCUAGAAAACAUG”, the binding signal is 4.89 log2 enrichment (interaction score) with PUM1 PUF domain R8-KHT, 2.58 log2 enrichment (interaction score) with PUM1 PUF domain R8-GHK and 5.59 log2 enrichment (interaction score) in the assay with PUM1 PUF domain R8-RWS.

Take “GGCUAGAACUAGUGGAUCCCCCGGCGCCCGGCGGCUCGAGCCCGGGUAAGUGUAUAUAGUCUGCAUGCCGCCGGGCGCCAUGCCUGCAGGUCGACUCUAGAAAACAUG”: the binding signal is 3.42 log2 enrichment (interaction score) with PUM1 PUF domain R4-NNV, 7.49 log2 enrichment (interaction score) with PUM1 PUF domain R4-PYC, 2.52 log2 enrichment (interaction score) in the assay with PUM1 PUF domain R4-VPG and 2.46 log2 enrichment (interaction score) with PUM1 PUF domain R4-GRC.

For “GGCUAGAACUAGUGGAUCCCCCGGCGCCCGGCGGCUCGAGCCCGGGUAAGUGUUAAUAGUCUGCAUGCCGCCGGGCGCCAUGCCUGCAGGUCGACUCUAGAAAACAUG”, the results for the binding signal in the assay with PUM1 PUF domain R5-LNL, in the assay with PUM1 PUF domain R5-RSD and with PUM1 PUF domain R5-THV were 3.35 log2 enrichment (interaction score), 2.65 log2 enrichment (interaction score) and 3.33 log2 enrichment (interaction score), respectively.

“GGCUAGAACUAGUGGAUCCCCCGGCGCCCGGCGGCUCGAGCCCGGGUAAGUGUAAUUAGUCUGCAUGCCGCCGGGCGCCAUGCCUGCAGGUCGACUCUAGAAAACAUG”: the binding signal with PUM1 PUF domain R3-GPC was 2.82 log2 enrichment (interaction score); with PUM1 PUF domain R3-DWR, 3.53 log2 enrichment (interaction score).

Turning to “GGCUAGAACUAGUGGAUCCCCCGGCGCCCGGCGGCUCGAGCCCGGGUAAGUGUACAUAGUCUGCAUGCCGCCGGGCGCCAUGCCUGCAGGUCGACUCUAGAAAACAUG”, the binding signal was 2.48 log2 enrichment (interaction score) with PUM1 PUF domain R4-NNV, 6.68 log2 enrichment (interaction score) with PUM1 PUF domain R4-PYC, 2.82 log2 enrichment (interaction score) with PUM1 PUF domain R4-VPG and 0.93 log2 enrichment (interaction score) with PUM1 PUF domain R4-GRC.

Turning to “GGCUAGAACUAGUGGAUCCCCCGGCGCCCGGCGGCUCGAGCCCGGGUAAGUGUGAAUAGUCUGCAUGCCGCCGGGCGCCAUGCCUGCAGGUCGACUCUAGAAAACAUG”, the binding signal with PUM1 PUF domain R5-SGT was 2.85 log2 enrichment (interaction score).

With “GGCUAGAACUAGUGGAUCCCCCGGCGCCCGGCGGCUCGAGCCCGGGUAAGUGUAAAUAGUCUGCAUGCCGCCGGGCGCCAUGCCUGCAGGUCGACUCUAGAAAACAUG”, the binding signal was 2.57 log2 enrichment (interaction score) in the assay with PUM1 PUF domain R3-GPC; 2.8 log2 enrichment (interaction score) with PUM1 PUF domain R4-GPM; 4.47 log2 enrichment (interaction score) with PUM1 PUF domain R5-IYH; 0.88 log2 enrichment (interaction score) with PUM1 PUF domain R3-DWR; 4.8 log2 enrichment (interaction score) in the assay with PUM1 PUF domain R8-RWS; 3.81 log2 enrichment (interaction score) with PUM1 PUF domain R3-THF. Moreover, the binding signal in the assay with PUM1 PUF domain R4-NNV is 1.31 log2 enrichment (interaction score); with PUM1 PUF domain R4-PYC, 7.66 log2 enrichment (interaction score); with PUM1 PUF domain R4-VPG it was 3.14 log2 enrichment (interaction score); with PUM1 PUF domain R4-GRC it was 4.62 log2 enrichment (interaction score).
